# Measured values reported in the OligoGym collection.
# Biological target: CTCFL
# Assay: pooled miR-30 sensor sort-seq; sequence = guide strand
# Conditions: shRNA
# Further: reference of the scale not given here.
row,Sequence,sensor-assay potency score (higher = more potent)
1,TTGAATTTGAAACTGTGAGAAC,-1.1
2,TAAAGGTGAACCTTGCTCCTAT,0.214
3,TTAGAAGTTGCTTCTGTCGGAA,-0.207
4,TTTATGTTTCTTCTCACTCTGC,-0.0954

# Biological target: CTDSP1
# Assay: as above
# Conditions: shRNA
row,Sequence,sensor-assay potency score (higher = more potent)
1,TTTGAAGGCACTGACACGGGGC,0.517
2,TTGTCCAGGATGAGCACCCGCC,-0.921
3,TTGTTCACTGGCTTGAAGGAGC,-0.757
4,TAGACCTGGTGGACCACCCCAT,-0.5
5,TACAGCATTGTCTGGATGGAAG,-1.6
6,TCGATGACCACGCAGATCTTGT,-1.32
7,TATTGGACTGGGGTCTTAGGGA,-0.481
8,TACACGTCGTCCACACGGCTGA,-0.19
9,TTGGACTGGGGTCTTAGGGATG,-1.55
10,TTCACTGGCTTGAAGGAGCTGT,0.427
11,TCCAGGTCGATGACCACGCAGA,-1.79
12,TGAGCACTGAGTACACGTCGTC,-0.158

# Biological target: CTHRC1
# Assay: as above
# Conditions: shRNA
row,Sequence,sensor-assay potency score (higher = more potent)
1,TAATTCAATGAACTCCATGAAC,-1.24
2,ATGAACTCCATGAACACTGCTT,0.166
3,TCTTTGTAAATGTACACTCCGC,-0.893
4,TTAGAGCACTATTTGAACGCAT,-0.079
5,TAGCAACATCCACTAATCCAGC,-1.03
6,TAGAGCACTATTTGAACGCATC,-1.21
7,TTTGTAAATGTACACTCCGCAA,-1.33
8,TAAATTATAGCTTCAATGGGAA,-0.0923
9,ATAAATTATAGCTTCAATGGGA,0.0197
10,TTGAATGTGAAATACCAACGCT,-0.453

# Biological target: CTLA4
# Assay: as above
# Conditions: shRNA
row,Sequence,sensor-assay potency score (higher = more potent)
1,TTTCTTTAGCATTTTGCTCAAA,-0.998
2,TAGCAATTACATAAATCTGGGT,-0.226
3,TTAGCAATTACATAAATCTGGG,-0.222
4,TACTCACACACAAAGCTGGCGA,0.197
5,TTGCTTTGCAGAAGACAGGGAT,0.337
6,TTCTTTAGCATTTTGCTCAAAG,-0.747
7,TACATGAGCTCCACCTTGCAGA,-0.733
8,ATCAATTACATAAATCTGGGTT,-0.149
9,TTGCTCAAAGAAACAGCTGTGA,-0.0499
10,TTTGCTCAAAGAAACAGCTGTG,0.483
11,TTGCAGATGTAGAGTCCCGTGT,-0.673
12,TCAATTACATAAATCTGGGTTC,-0.428
13,TGGATCAATTACATAAATCTGG,-0.489
14,TTCACTTGATTTCCACTGGAGG,-0.709
